# Experimental data published in PubChem BioAssay (NCI).
# Compounds without any hit were thinned out: in the full panel of roughly 83,000, 20% have a hit.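 Negative percent growth values reflect cell death: -40 means 40% of the cells present at the start died, and -100 means all died.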 Values without a mark were called inactive. Active and inactive are the calls of the source. How the source made its calls: active means growth percent below 10; inactive means the rest.
# What was measured:
# Test in all cases: NCI-60 one-dose screen, 48 h (100 = growth as untreated, 0 = no growth, -100 = all killed)
# Details in all cases: 10 µM unless noted
# [1] = test system: SK-MEL-2 melanoma
# [2] = test system: EKVX NSCLC
# [3] = test system: SN12C renal
# [4] = test system: UO-31 renal
# [5] = test system: TK-10 renal
# [6] = test system: ACHN renal
# [7] = test system: A498 renal
# [8] = test system: CCRF-CEM leukemia
# [9] = test system: MOLT-4 leukemia
# [10] = test system: CAKI-1 renal
Compound,growth [1],growth [2],growth [3],growth [4],growth [5],growth [6],growth [7],growth [8],growth [9],growth [10]
NCCCN(CCCN)CCCNCc1c2ccccc2c(CNCCCN(CCCN)CCCN)c2ccccc12,100%,89.4%,110%,72.4%,97.5%,100%,95.4%,102%,98.8%,
Cc1cc(C(=O)c2ccc(Cl)cc2)ccc1O,125%,81%,89.3%,84.7%,87%,,76.1%,96.9%,102%,90.5%
CC(C)(C)CC(C)(C)c1ccc(OCCOCCSC(=N)N)cc1,85%,,55%,53.2%,78%,33.5%,75.3%,0.0306% (active),14.4%,65.3%
OC(c1cc(C23CC4CC(CC(C4)C2)C3)nc2c(Cl)cc(Cl)cc12)C1CCCCN1 (centres undefined),-73.5% (active),-33.6% (active),-61.4% (active),,-88.1% (active),,-1.09% (active),-45.3% (active),-53.2% (active),-54.5% (active)
CCCCCCCCCCCC[n+]1ccccc1 (tested in a mixture with another compound),-83.5% (active),-20.5% (active),-15.9% (active),,-47.5% (active),22.2%,42%,-2.6% (active),-30.6% (active),
CCOC(=O)C1=C(C(=O)c2ccccc2)C(c2cccc([N+](=O)[O-])c2)C(C(=O)c2ccccc2)=C(C(=O)OCC)N1,105%,87.9%,93.7%,,,88.4%,104%,65%,52.2%,79.6%
S=C=Nc1ccc(N2CCOCC2)cc1,97.8%,91.7%,104%,,93.2%,96.1%,96.5%,80.6%,92.5%,95.9%
NC(CS/C(Cl)=C/Cl)C(=O)O (centres undefined),53.7%,81.4%,87%,,117%,95.2%,-60% (active),66.5%,97.1%,89.6%
CCCc1cc(=O)oc2c3c(c4c(c12)OC(C)(C)CC4)OC(C)[C@H](C)[C@@H]3O (some centres undefined),13.6%,90%,81%,,139%,,63%,84.8%,54.9%,104%
CCCCCCCCCCCC[S+](C)CC(=O)[O-] (centres undefined),51.7%,22.2%,13.7%,,20.6%,61.4%,95.4%,11.9%,32.9%,38.7%
N#C/C(=N\Nc1ccc(Cl)cc1)C(=O)C1CC1,11.8%,32.2%,41.4%,,52.9%,69.1%,43.4%,64.3%,79.8%,49.1%
COc1cc(OC)c(/C=C/c2c3ccccc3cc[n+]2C)c(OC)c1,20.4%,,14.2%,75.5%,42.1%,71.5%,36.6%,18.2%,14.7%,67.8%
